Rows were chosen to be rich in hits. Some 13% of all compounds tested hit in one or more screens of this group.
USP30 block – inhibitors of human USP30 deubiquitinase | purified USP30, Ub-rhodamine cleavage fluorescence | inhibition, % at 25 µM | 5.3% of 47,000 active
Target sequence (Q70CQ3 whole entry, looked up): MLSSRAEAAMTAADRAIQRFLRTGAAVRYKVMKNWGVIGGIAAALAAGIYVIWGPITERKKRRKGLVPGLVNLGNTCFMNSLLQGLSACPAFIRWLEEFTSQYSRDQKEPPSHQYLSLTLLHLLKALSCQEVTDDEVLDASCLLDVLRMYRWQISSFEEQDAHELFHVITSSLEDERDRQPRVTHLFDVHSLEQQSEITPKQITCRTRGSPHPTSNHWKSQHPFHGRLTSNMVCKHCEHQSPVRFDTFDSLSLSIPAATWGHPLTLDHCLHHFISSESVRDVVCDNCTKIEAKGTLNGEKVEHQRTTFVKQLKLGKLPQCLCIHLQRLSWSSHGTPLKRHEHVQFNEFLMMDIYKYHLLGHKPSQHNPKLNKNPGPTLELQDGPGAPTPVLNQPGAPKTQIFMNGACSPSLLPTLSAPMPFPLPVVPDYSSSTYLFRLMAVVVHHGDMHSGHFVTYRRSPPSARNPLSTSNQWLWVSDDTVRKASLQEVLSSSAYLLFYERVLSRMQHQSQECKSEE
USP8 block – inhibitors of human USP8 deubiquitinase; purified USP8, Ub-rhodamine cleavage fluorescence, 30 min; inhibition, % at 20 µM; 4.2% of 47,000 active
USP17 block – inhibitors of human USP17 deubiquitinase; A8MUK1; inhibition, % at 50 µM; AID 1645855; purified USP17, Ub-rhodamine cleavage fluorescence, 3 h; 6.5% of 47,000 active
USP28 block – human USP28 deubiquitinase inhibition; purified USP28, Ub-rhodamine cleavage fluorescence, 30 min; AID 1645857; inhibition, % at 25 µM; 3% of 47,000 active
USP10 inh – inhibitors of human USP10 deubiquitinase | purified USP10, Ub-rhodamine fluorescence, 60 min | inhibition, % at 20 µM | 1.1% of 47,000 active | Q14694
Active calls of the source: *; i = inactive; . = not tested or not shown. No stated cut-off is given here; in the data, active means inhibition above about 30%; inactive means the rest.

SMILES | USP30 block | USP8 block | USP17 block | USP28 block | USP10 inh
O=C(COc1ccccc1-c1nnc(-c2ccccc2)o1)NCc1ccc2c(c1)OCO2 | 10 | 21 | 29 | 7 | -3
COc1cccc(NC(=O)Nc2nccn(-c3ccc(F)cc3)c2=O)c1 | 10 | 10 | 54* | -8 | 10
O=C(Nc1nc2c(s1)COCC2)c1cc(-c2ccco2)[nH]n1 | -22 | 86* | 73* | 64* | -6
COc1ccc(-c2cc(C(=O)NCCc3ccc(S(N)(=O)=O)cc3)c3ccccc3n2)cc1 | -50 | 53* | -5 | 20 | 29
O=C(Nc1ccc2c(c1)OCO2)c1ccc2nc(C(F)(F)F)sc2c1 | -18 | 55* | 17 | 12 | 0
Cc1nnc(C(=O)Nc2cccc(C(=O)NCCN3CCCCCC3)c2)s1 | i | -19 | -107 | -149 | -8
CCN1CCN(C(=O)c2cnn(-c3ccc(-c4nc(C5CC5)no4)cn3)c2C)CC1 | 22 | -8 | 0 | 9 | -4
COc1ccc2c(CNCc3ccco3)c(C(=O)O)n(Cc3ccc(F)cc3)c2c1 | -15 | -1 | 1 | -6 | 4
O=C(C1CCC1)N1CC[C@@H]2CN(CCc3ccccc3)S(=O)(=O)[C@@H]2CC1 | 21 | -11 | 1 | 6 | 0
COc1ccc(C(=O)N(Cc2ccc(C)cc2)Cc2ccco2)cc1 | 34* | 12 | 33* | 30 | 9
COc1ccc(C(=O)Nc2ccc3c(c2)C(=O)N(C)c2ccccc2O3)cc1 | 4 | 8 | 6 | 71* | 5
CNc1nc2c(c(=O)n1C)CN(C(=O)Cc1ccc(OC)c(OC)c1)CC2 | 1 | 5 | 0 | 1 | -1
COc1cccc(CN2C[C@H]3NC(=O)c4ccccc4C(=O)[C@@]3(C)C2)c1 | 0 | -13 | 1 | -6 | 2
CCc1ccc(NC(=O)Cn2cc(C(=O)N3CCCC3)c(=O)c3ccc(C)nc32)cc1 | -22 | -7 | -14 | -9 | -4
COc1ccc(N2C(=O)c3cc4ccccc4n3CC2(C)C(=O)NC2CCCC2)cc1 (stereo not drawn) | 15 | 31* | 15 | 10 | 11
COc1ccc(N2CCN(C(=O)CN3C(=O)[C@H]4CCCN4c4ncccc43)CC2)cc1 | -74 | 3 | 34* | -20 | -1
O=C(Nc1cccc(-c2ccc(N3CCCC3)nn2)c1)c1c(F)cccc1F | 2 | 10 | 31* | 22 | 6
CC(C)(Oc1ccc(Cl)cc1)C(=O)N1CC(c2nc(-c3ccc[nH]c3=O)no2)C1 | -12 | -81 | -7 | -7 | 1
O=C(CCSc1ccccc1)Nc1ccc(-c2nc3ccccc3o2)cc1 | -24 | -4 | 3 | -2 | 15
Cc1ccc(CC(=O)N2CCC(c3ncncc3-c3ccnc(N)c3)C2)cc1C (stereo not drawn) | 5 | 0 | -9 | -3 | 0
Cc1cccc2nc(CSc3nc4ccc([N+](=O)[O-])cc4[nH]3)cn12 | 8 | 62* | 0 | 3 | 61*
Cc1noc(-c2cc(=O)n(CC(=O)NCc3ccccc3)c3ccccc23)n1 | 6 | 1 | 53* | 6 | 10
CCOc1ccc(NC(=O)CSc2nc3n[nH]c(C)c3c(=N)n2-c2ccc(OC)cc2)cc1 | 52* | 3 | 9 | 11 | 1
CC(=O)c1ccc(NC(=O)CN(CC(=O)Nc2ccc(C(C)=O)cc2)S(=O)(=O)c2ccc(C)cc2C)cc1 | -39 | -3 | 32* | -3 | -1
CCc1cc2cc3c(cc2nc1SCC(=O)N1CC(=O)Nc2ccccc21)OCO3 | -18 | 9 | 35* | 8 | -5
SMILES | USP30 block | USP8 block | USP17 block | USP28 block | USP10 inh
Cc1ccc(-c2nc(-c3ccccc3)c(S(=O)(=O)CC(=O)Nc3ccc(F)c(Cl)c3)[nH]2)cc1 | 44* | 6 | 24 | 18 | 24
CCCCOC(=O)c1ccc(NC(=O)C(=O)CC(=O)c2ccc(OC)cc2)cc1 | -75 | 77* | 5 | -26 | 7
O=C(Cn1cc(S(=O)(=O)Cc2c(F)cccc2Cl)c2ccccc21)N1CCCCCC1 | 0 | -7 | 1 | -7 | 12
O=C(Nc1ccccc1F)c1oc(=O)c2ccccc2c1-c1ccccc1 | -4 | -1 | -10 | -20 | 3
CCCn1c(CCC(=O)Nc2ccccc2C)nc2cc(S(=O)(=O)N3CCOCC3)ccc21 | -7 | 0 | -4 | -2 | -4
O=C(NC1CCCCCC1)C(Cc1ccccc1)NS(=O)(=O)c1cccc2nsnc12 (stereo not drawn) | -5 | -32 | -14 | -1 | 3
COc1ccc(NC(=O)c2ccc(-n3nnnc3SC)cc2)cc1Cl | 6 | -12 | -4 | 14 | 17
Cn1c2ccccc2c(=O)c2c(=O)n(Cc3ccccc3)c(C3CCCCC3)nc21 | 42* | 0 | 15 | 9 | 5
N#Cc1ccc(NC(=O)Nc2cccn(Cc3ccc(F)cc3)c2=O)cc1 | 26 | 95* | 93* | 84* | 37*
Cc1nc(-c2csc(S(=O)(=O)N3CC=C(c4ccccc4)CC3)c2)no1 | -9 | -25 | -11 | -1 | 2
CCOc1ccc(-n2nnnc2CNC(=O)NCc2ccccc2)cc1 | -15 | 2 | -3 | 0 | 2
COc1cccc(C2CCNc3ccccc3N2)c1 (stereo not drawn) | -134 | 74* | 36* | -23 | -8
CCN1CCN(c2ccc(-c3nc(-c4ccccc4)no3)nn2)CC1 | 23 | 22 | 22 | 12 | 3
O=C(Nc1ccc(Oc2ccccc2)cc1)C1C2C=CC3(O2)C1C(=O)N(CCCN1CCOCC1)C3C(=O)NC1CCCCC1 (stereo not drawn) | -23 | -70 | -23 | -6 | -5
COc1ccc(CNC(=O)c2cc(S(=O)(=O)N3CCOCC3)ccc2C)cc1OC | 5 | -5 | -3 | -8 | 1
O=C(Nc1cc(-c2cccnc2)no1)c1ccc(F)c(F)c1 | -102 | 27 | 65* | 38* | 3
COc1ccc(Nc2nc(C(=O)NCc3ccccc3)cc3occc23)cc1 | -12 | 55* | 57* | 24 | 15
COc1ccc(C2C3=C(CC(c4ccc(C)cc4)CC3=O)Nc3ccccc3N2C(=O)c2ccccc2)cc1 (stereo not drawn) | 12 | 24 | 23 | 13 | -3
O=C(CC1CCN(C(=O)Nc2ccccc2)CC1)N1CCOCC1 | 9 | 9 | 6 | 6 | 1
Cc1nn(-c2ccc(F)cc2)c(C)c1S(=O)(=O)N1CCN(c2ccccn2)CC1 | 38* | -2 | 24 | 4 | 5
CCN1C(SCC(=O)Nc2cc(C)ccc2C)=NS(=O)(=O)c2ccccc21 | 30 | -14 | 1 | 10 | 4
Cc1ccc2nc(-c3ccc(NC(=O)COC(=O)CCC(=O)Nc4sc5c(c4C(N)=O)CCC5)cc3)sc2c1 | -412 | 47* | -100 | -109 | -9
CC1=C(C(=O)Nc2cccnc2)C(c2ccc(O)cc2)n2nc(-c3ccccc3)nc2N1 (stereo not drawn) | 5 | 6 | 5 | 15 | -3
Cc1cccc(NC(=O)c2nnn(-c3ccccc3Cl)c2C)c1C | 18 | 11 | 10 | 39* | 2
Cc1nc(N2CCOCC2)ncc1-c1cc(=O)[nH]c(NCCc2ccccc2)n1 | 34* | -8 | 17 | 2 | 3
Cc1ccc(C(=O)Nc2cc3c4c(c2)CC(=O)N4CCC3)cc1 | -27 | 19 | . | 56* | -3
